Laboratory results published in PubChem BioAssay AID589 (National Center for Advancing Translational Sciences (NCATS), 2007).
Hit rate of the full screen: of about 59,000 compounds, about 6,200 (11%) were called active. Roughly 9% stayed inconclusive and do not appear here. This is one part of a sample in which actives are shown more often than they occur. Cut-off read from the data, not from the text of the source: active = max dye-equivalent concentration above about 10 nM; inconclusive = mostly about 1.1 nM to 9.6 nM; inactive = weaker than that.

Assay: qHTS Assay for Spectroscopic Profiling in 4-MU Spectral Region
Details: compound autofluorescence, 340/450 nm, 4-MU equivalents; active compounds read high
Procedure, shortened: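 Intrinsic fluorescence at 340/450 nm (ex/em) was read after 15 min at room temperature in pH 8.0, 100 mM Tris. Each compound concentration expressed as 4-MU-equivalent concentration from a six-point 4-MU standard series on each plate.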

Row | SMILES | max dye-equivalent concentration
1 | CCOC(=O)c1c(C)[nH]c(C)c1C(=O)CSc1nc(N)cc(N)n1 | inactive
2 | O=C(Nc1nncs1)c1ccccc1NS(=O)(=O)c1cccs1 | 530 nM (active)
3 | O=C(O)C1C2C=CC(C2)C1C(=O)N1CCN(CCO)CC1 (configuration not stated) | inactive
4 | CC(C)NC(=O)N1CCCC2(CCN(C(=O)c3cccn3C)CC2)C1 | inactive
5 | c1ccc(CSc2nnc(-c3ccco3)n2Cc2ccccc2)cc1 | inactive
6 | CC(=O)c1c(N2CCOCC2)nc(=S)n(Cc2ccccc2)c1C | inactive
7 | N#Cc1c(N)sc2c1CCN(C(=O)OCc1ccccc1)C2 | inactive
8 | O=C(Nc1ccc2c(c1)OCCO2)C1CCCN(c2ncccn2)C1 (configuration not stated) | inactive
9 | Cn1cccc1C(=O)Nc1nccs1 | inactive
10 | CN1C(=O)C[C@H](c2ccccc2)C1=O | inactive
11 | Cc1nc(CNS(=O)(=O)c2cccnc2)cs1 | inactive
12 | Cc1nc2cnc(N3CCN(C)CC3)nc2n(CCC#N)c1=O | inactive
13 | Cc1ccc(C(C)C)c(OCc2nnc(SCC(=O)Nc3nccs3)n2C)c1 | inactive
14 | CCOc1cc(-c2nc3cc(C)ccn3c2NCC2CCCO2)ccc1O (configuration not stated) | 68 nM (active)
15 | CCOC(=O)c1c(C)[nH]c(C(=O)NCc2ccccc2OC)c1C | inactive
16 | COC(=O)[C@H](Cc1ccccc1)NC(=O)N1CC(C)OC(C)C1 (some centres not stated) | inactive
17 | CCOC(=O)c1ccc(N2C(=O)CC(Sc3nc(O)c(CC)c(=O)[nH]3)C2=O)cc1 (configuration not stated) | inactive
18 | CCOCCCNS(=O)(=O)Cc1ccccc1 | inactive
19 | CC1Cc2ccccc2N1C(=O)CSc1nc2ccccc2o1 (configuration not stated) | inactive

Row | SMILES | max dye-equivalent concentration
20 | OCCCNCc1ccccn1 | inactive
21 | COCc1[nH]nc2c1C(C1C=CCCC1)C(C#N)=C(N)O2 (configuration not stated) | inactive
22 | OCCN1CCN(CC/C=C2\c3ccccc3Sc3ccc(C(F)(F)F)cc32)CC1 | inactive
23 | Cc1csc(NC(=O)CN2CCCCCC2)n1 | inactive
24 | CC(C)CCNc1nc(N2CCCC2)c2c(c1C#N)CCN(C)C2 | 24 nM (active)
25 | COc1ccc(-c2c3c(=O)n(C)c(=O)n(C)c3cn2-c2cccc(OC)c2)cc1 | 12 nM (active)
26 | Cn1c(Cc2csc(N)n2)nnc1SC/C=C/c1ccccc1 | inactive
27 | CC1(C)S[C@@H]2[C@@H](NC(=O)[C@@H](N)c3ccccc3)C(=O)N2[C@H]1C(=O)O | 44 nM (active)
28 | CCCc1cc(=O)oc2c(C)c(O)c(CN3CCCCC3)cc12 | 7800 nM (active)
29 | O=C(c1c(Cl)nc2sccn12)N1CCCc2ccccc21 | inactive
30 | COC(=O)C1=C(C)NC(=O)NC1/C=C/c1ccccc1 (configuration not stated) | inactive
31 | CC(=O)OC(C(=O)NC1CCCCC1)c1ccccc1 (configuration not stated) | inactive
32 | CC(C)C(=O)N1CCN(c2nc(-c3ccccc3)c3c(c2C#N)CC(C)(C)OC3)CC1 | 190 nM (active)
33 | Cc1ccc2cc3cc(C(=O)N4CCCCCC4)oc3nc2c1 | 12 nM (active)
34 | Cc1cc(=O)[nH]c(SCC(=O)N2c3ccccc3CC2C)n1 (configuration not stated) | inactive
35 | N=C(CC(=O)Nc1ccccn1)c1ccccc1 | inactive
36 | O=C(c1cc(C(F)(F)F)cc(C(F)(F)F)c1)N1CCC2(CCCN(c3ccccn3)C2)CC1 | inactive
37 | COc1ccc(CNC2CCCCC2)cc1 | inactive
38 | COc1ccccc1NC(=O)C1=C(C)NC2=C(C(=O)CCC2)C1c1ccc(C)o1 (configuration not stated) | 16 nM (active)

Row | SMILES | max dye-equivalent concentration
39 | O=c1c(CCc2ccccc2)nc2cncnc2n1C1CC1 | inactive
40 | COc1ccc(S(=O)(=O)N2CCCC(C(=O)N3CCN(C)CC3)C2)cc1C (configuration not stated) | inactive
41 | COC(=O)c1[nH]c2ccccc2c1NC(=O)CN1CCCc2ccccc21 | inactive
42 | CC(=O)OCC(=O)[C@@]1(O)CC[C@@H]2[C@H]3CCC4=CC(=O)C=C[C@]4(C)[C@]3(F)[C@@H](O)C[C@@]21C | inactive
43 | COC(=O)CNS(=O)(=O)c1ccc(Cc2ccc(S(=O)(=O)NCC(=O)OC)cc2)cc1 | inactive
44 | COc1ccc(-n2c(=O)c(-c3cn(C)c4ccccc34)nc3cnc(OC)nc32)cc1 | inactive
45 | O=C(Nc1nnc(CCc2ccccc2)s1)C1CCCO1 (configuration not stated) | inactive
46 | Cc1ccc2c(CSc3nncs3)cc(=O)oc2c1 | inactive
47 | CCC(=O)Nc1cccc(NC(=O)CSc2nnc(-c3ccc(NS(C)(=O)=O)cc3)n2C)c1 | inactive
48 | C=CCn1c(SCC(=O)Nc2nc3ccccc3s2)nnc1-c1ccccc1O | inactive
49 | Cc1ccccc1OCCC(=O)Nc1c(C)n(C)n(-c2ccccc2)c1=O | inactive
50 | Cc1ccc(-c2noc(CN3CCN(Cc4ccccc4)CC3)n2)cc1 | inactive
51 | COc1ccc(OCc2cccc(C(=O)N3CCCC3)c2)cc1 | 19 nM (active)
52 | O=C(OCC(=O)N1CCCC1)c1ccco1 | inactive
53 | CC(=O)c1c(C)n(-c2ccc(N(C)C)cc2)c2ccc(OCC(N)=O)cc12 | inactive
54 | C[N+]1(CCN=C=NC2CCCCC2)CCOCC1 | inactive
55 | COc1ccccc1-c1cc(C(=O)NCCCn2ccnc2)no1 | inactive
56 | COc1ccc(C(=O)N2CCC3(CC2)CCN(c2ccccn2)CC3)cc1 | inactive
57 | C[C@H](NC(=O)OC(C)(C)C)c1nnc(SCC(N)=O)o1 | inactive
